# Screening results deposited in PubChem by several laboratories.
# Insulin prom up: MIN6 insulin promoter up-regulation | actives 0.3% (n = 190,000) | z-score at 5 µM | MIN6 insulin promoter-GFP reporter, high-content imaging; active compounds read high | AID 1625;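 active = z-score above 3 at 5 µM with at least 500 cells counted in the well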
# WT yeast gro inh: growth inhibition of WT yeast, mitochondrial fusion screen; inhibition, % at 10 µM; actives 2.1% (n = 190,000); AID 1362; mitochondrial fusion phenotypic screen, WT strain; in the data active = inhibition above about 58%; tested in S. cerevisiae
# L major viab: reduces viability of Leishmania major promastigotes; resazurin fluorescence viability; inhibition, % at 10 µM; actives 9% (n = 200,000); AID 1063; in the data active = inhibition above about 50%;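 also: promastigotes grown with compound for 44 hours at 28 °C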
# Autophagy mod: alters autophagy in cells | MEF GFP-LC3 puncta imaging; test concentration mostly 10 µM | calls only at 10 µM (by protocol) | actives 0.98% (n = 190,000);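 active = percentage of spot-positive cells more than 3 SD above its plate mean, without a fluorescence outlier flag or 80% toxicity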;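 also: spot-positive cell cutoff set from DMSO-treated cells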
# Insulin prom inh: TRM-6 insulin promoter activity inhibition. inhibition, % at 2 µM. actives 0.9% (n = 130,000). TRM-6 cells (human fetal islet line), insulin promoter-eGFP reporter, imaging; reporter expression induced with tamoxifen;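 active = inhibition above the mean plus 3 SD, with well images judged a real hit on visual review, cut at about 60% in these data, passing the limit was not always enough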
# * hit, by the source's call; i = inactive; / = no result given; + = active, no number; ! = not confirmed by another sample. Compounds with a hit are over-represented: about 11% of the library has one in this group of screens.
SMILES,Insulin prom up,WT yeast gro inh,L major viab,Autophagy mod,Insulin prom inh
COc1ccc(CSc2nnc(Cc3sc(-c4ccccc4)nc3-c3ccccc3)o2)cc1,-1.4,-1,10,i,-12
COc1ccc(-c2cn3ccccc3n2)cc1,-0.13,/,/,/,/
CC(=O)CCc1ccc(OCCCCN2CCC(Cc3ccccc3)CC2)cc1,-0.67,-18,94*,+,-35
c1ccc2c(NCC3CCCO3)nc(N3CCOCC3)nc2c1 (stereo not given),/,0,9,i,42
CN(C)c1ccc(/C=N/NC(=O)c2nonc2N)cc1[N+](=O)[O-],-0.33,5,-6,i,/
Brc1ccc(-c2cn3ccccc3n2)s1,-0.35,26,2,i,86*
CCCC(=O)OC(C(=O)Nc1cc(C(F)(F)F)ccc1Cl)c1ccccc1 (stereo not given),-1,49,90*,i,38
C=CCNc1nc(-c2ccccn2)nnc1-c1ccccc1,-2.7,51,100*,i,8
CCn1c2ccccc2c2nnc(SCC(=O)N(C)C3CCS(=O)(=O)C3)nc21 (stereo not given),-0.73,-16,66*,i,-21
COC(=O)c1c(CCl)noc1C(=O)NCC1CCCO1 (stereo not given),0.24,-10,100*,i,/
CS(=O)c1nc(-c2ccc(Br)cc2)cc(-c2ccccc2)c1C#N (stereo not given),-4.2,7,100*,i,/
O=C(Nc1nccs1)c1cccc(NC(=O)C(F)(F)F)c1,0.25,/,/,/,/
COc1ccc(C2C(C#N)=C(N)N(Nc3ccccc3)C3=C2C(=O)CC(C)(C)C3)cc1C (stereo not given),0.18,-15,86*,i,/
O=C(NC(=S)NCC1CCCO1)c1ccc(Cl)cc1 (stereo not given),-0.03,-18,8,i,-22
COc1cccc(C2=CC(c3cccc(OC)c3OC)n3nnnc3N2)c1 (stereo not given),0.39,9,79*,i,/
CCCCCC(=O)Nc1nc(C)c(-c2csc(Nc3cc(OC)ccc3OC)n2)s1,-2.3,-19,51*,i,7
OCCNCC(O)Cn1ccc2ccccc21 (stereo not given),-0.27,-30,-5,i,-10
Cc1ccc(C)c(N2CCN(C(=O)Cc3ccc(-n4c(=O)[nH]c5ccsc5c4=O)cc3)CC2)c1,-0.42,-9,51*,i,-4
O=C(Cc1csc(Nc2nc(=S)[nH]c3ccccc23)n1)NCc1ccc(Cl)cc1,0.68,3,48,i,-5
Cc1cccc(N2CCN(C(=O)Cc3ccc(-n4c(=O)[nH]c5ccsc5c4=O)cc3)CC2)c1C,-0.14,-2,-2,i,36
Cc1ccccc1OCC(O)Cn1c(=N)n(CCN2CCOCC2)c2ccccc21 (stereo not given),0.34,-10,51*!,i,-150
Cc1ccc(C)c(N2CCN(C(=O)c3ccc(Cn4c(=S)[nH]c5ccc(N6CCOCC6)cc5c4=O)cc3)CC2)c1,0.78,-3,99*,i,-55
Cc1ccc(-c2nnc(Nc3ccc4c(c3)nc(C)n4C)c3ccccc23)cc1,-0.54,9,101*,i,-65
COc1ccc(-c2nnc(Nc3nc4c(OC)cccc4s3)o2)c(OC)c1,-1.5,6,94*,i,-30
Cc1cccc(NC(=O)C(=O)NCCCc2ccccc2)c1,/,-2,-9,i,-6
SMILES,Insulin prom up,WT yeast gro inh,L major viab,Autophagy mod,Insulin prom inh
CSc1nc2ccccc2n1CC(=O)Nc1cc(C(F)(F)F)ccc1N1CCOCC1,0.33,26,-3,i,-51
CC1=[N+](C)c2ccc3ccccc3c2C1(C)C,0.24,79*,93*,i,38
COc1ccc(CC2(CO)CCN(S(=O)(=O)N(C)C)CC2)cc1,/,1,-5,i,35
CCOc1ccc(-c2nnc(Nc3ccc(OC)c(C(=O)N4CCCCC4)c3)c3ccccc23)cc1,0.12,11,61*,i,/
Cc1ccc(C2C3=C(CCCC3=O)N=C3c4ccccc4C(=O)C32)cc1 (stereo not given),-0.58,-11,67*,i,0
C/C(=N\NC(=O)C(C)Oc1ccc([N+](=O)[O-])cc1)c1ccccn1 (stereo not given),-1.7,2,100*,i,/
COc1cc2c(cc1OC)-c1cc(OCc3ccccc3Cl)nc(=O)n1CC2,0.22,-55,19,i,66*
COc1ccccc1NS(=O)(=O)c1cc(NC(=O)CCNC(C)=O)ccc1C,0.08,1,-7,i,-91
COc1cc(/C=N/OCC(=O)Nc2cc(C)cc(C)c2)ccc1OCc1ccc(Cl)cc1,0.05,36,96*,i,-12
CCCCCN1C=CC(=C2C(=O)c3ccccc3C2=O)C=C1,-1.9,58*,12,i,/
O=C1CCCc2c1[nH]c1ccc(CN3CCCCC3)cc21,1.2,4,59*,i,-8
CCOC(=O)C1CC(c2ccccc2)=NNC1=O (stereo not given),0.28,2,-8,i,26
